Source: PubChem (National Center for Advancing Translational Sciences (NCATS))
GLP1R ag = activates the human GLP-1 receptor. HEK293 GLP-1R CRE-luciferase, luminescence, 4-6 h; cells express a hypersensitive GLP-1R form. 380,000 tested, 0.007% active. Potency, µM (doses to about 45.6 µM), without a hit: at the highest dose activation, hits mostly activators. P43220; note: % of control where 0% means no effect
Target sequence (P43220 whole entry, looked up): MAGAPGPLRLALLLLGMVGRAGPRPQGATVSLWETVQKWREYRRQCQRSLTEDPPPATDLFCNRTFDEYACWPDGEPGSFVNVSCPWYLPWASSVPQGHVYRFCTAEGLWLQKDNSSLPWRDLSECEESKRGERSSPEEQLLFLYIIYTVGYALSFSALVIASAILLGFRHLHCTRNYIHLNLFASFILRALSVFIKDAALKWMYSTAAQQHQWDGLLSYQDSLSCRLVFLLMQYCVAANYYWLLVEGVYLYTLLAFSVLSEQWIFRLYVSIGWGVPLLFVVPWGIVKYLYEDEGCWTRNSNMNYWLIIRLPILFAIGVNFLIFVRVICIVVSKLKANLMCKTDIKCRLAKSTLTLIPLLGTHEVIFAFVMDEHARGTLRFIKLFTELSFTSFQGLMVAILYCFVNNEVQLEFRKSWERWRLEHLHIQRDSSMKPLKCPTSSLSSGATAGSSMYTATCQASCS
GLP-1R inv ag = inverse agonists of human GLP-1 receptor | P43220 | HEK293 GLP-1R CRE-luciferase, luminescence, 24 h; GLP-1R form is constitutively active | Potency, µM (doses to about 38.3 µM), inactives show at the highest dose activity change, negative = inhibition, hits mostly inhibitors | 410,000 tested, 1.6% active; note: % is set by controls: 0 for no effect and ±100 for the full control effect; nearly all actives have a fitted effect of over 55% in size
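HEK293 cells stably co-expressing a cAMP-responsive luciferase reporter and constitutively active GLP-1R were seeded, incubated 12 h, then exposed to compounds for 24 h at 37 C. Luminescence was read 12 min after detection reagent; inverse agonists lower signal.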
PTHR1 agonist = agonists of human PTHR1 parathyroid hormone receptor; Potency, µM (doses to about 115 µM), without a hit: at the top dose activation, most hits filed as activators; HEK293 GP2 PTHR1 cells, GloSensor cAMP luminescence, 1 h; AID 743266; Q03431; 410,000 tested, 0.075% active; note: nearly all actives have a fitted effect of over 55% in size
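HEK-293-derived GP2 cells expressing PTHR1 and a GloSensor cAMP reporter, 3,000/well, plated overnight, given luciferin plus IBMX (each 0.5 mM as added) for 1 h at 37 °C, then compound for 1 h at 37 °C. Luminescence was read after 15 min at room temperature.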
GLP1R cytotox = cytotoxic in the GLP-1 receptor inverse agonist counter-screen | HEK293 cAMP-luciferase reporter cells, luminescence, 24 h | Potency, µM (highest dose often 38.3 µM), for the others: top-dose activity change, negative = inhibition, most hits filed as inhibitors | 410,000 tested, 0.13% active | AID 624418;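 note: loss of luciferase light is scored as toxicity; % is set by controls: 0 for no effect and ±100 for the full control effect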
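Quantitative HTS format, 1536 wells, 200 cells/uL seeded. Compounds: 23 nL, 24 h, 37 °C. Detection: luciferase reagent, luminescence at 12 min RT; decreased signal taken as cytotoxic.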
Numbers without * were called inactive; [ ] = another dose, or the depositor's remark. Shown are actives, neighbours in structure and some others; about 1.7% of the full set was active somewhere. Calls come from the whole dose curve; as a rule, active = well fitted curve in the direction sought with a large enough effect; inconclusive = small, poorly fitted or top-dose-only effect, or another doubt; inactive = no such curve, though single readings can be large; an effect the other way counts as inactive or inconclusive. Potency is the fitted concentration of half-maximal effect.

What do the screens show for `CCOc1ccc(/C=N/Nc2nc(C)cs2)c(O)c1`?
GLP1R ag: -6.7%; GLP-1R inv ag: 3.98µM*; PTHR1 agonist: -73.9%; GLP1R cytotox: 3.16µM*

What do the screens show for `O=C(/C=C/c1ccccc1)CC(O)(c1ccccc1)C(F)(F)F` (configuration not stated)?
GLP1R ag: -5.7%; GLP-1R inv ag: 11.2µM*; PTHR1 agonist: -13.1%[57.5 µM]; GLP1R cytotox: 2.2%

Results for Cc1ccc(-c2cc(C(=O)N3CCOCC3)no2)cc1 ?
GLP1R ag: -5.7%; GLP-1R inv ag: 3.16µM*; PTHR1 agonist: -40.6%; GLP1R cytotox: 4.9%

Results for CCN1CCN(C(=O)c2ccc3c(c2)c(C)c(C)n3Cc2ccccc2)CC1 ?
GLP1R ag: -1.0%; GLP-1R inv ag: -11.6%[7.66 µM]; PTHR1 agonist: inactive; GLP1R cytotox: -0.1%[7.66 µM]

What do the screens show for `Oc1ccccc1-c1nc2ccccc2nc1-c1ccccc1`?
GLP1R ag: 23.9%; GLP-1R inv ag: 11.2µM*; PTHR1 agonist: -2.7%; GLP1R cytotox: -2.6%

How did CC(=O)c1c(C)oc2c1cc(NS(=O)(=O)c1ccc(C(C)(C)C)cc1)c1ccccc12 do in these assays?
GLP-1R inv ag: 11.2µM*; PTHR1 agonist: -29.8%; GLP1R cytotox: -8.9%

What do the screens show for `NC1=NC[C@H](Cc2ccc(O)cc2)N1CCc1cccc(F)c1`?
GLP1R ag: -4.2%; GLP-1R inv ag: 6.5%; PTHR1 agonist: inactive; GLP1R cytotox: 1.6%

How did CC(C)(S)C(=O)N[C@H](CS)C(=O)O do in these assays?
GLP1R ag: -1.2%

How did O=C(O)C(=O)Nc1cccc(C2=NN=N[N]2)c1 do in these assays?
GLP1R ag: -0.3%

What do the screens show for `Cc1ccc2oc(C(=O)N(Cc3sccc3C)C3CCS(=O)(=O)C3)c(C)c2c1` (configuration not stated)?
GLP-1R inv ag: -28.5%; PTHR1 agonist: -35.4%; GLP1R cytotox: -2.6%

What do the screens show for `O=C1c2ccsc2SCCN1Cc1cccc(Cl)c1`?
GLP1R ag: 4.5%; GLP-1R inv ag: 12.6µM*; PTHR1 agonist: -8.7%[57.5 µM]; GLP1R cytotox: -12.6%

What do the screens show for `Cc1ccc(NC(=O)C(C)Oc2ccccc2)cc1S(=O)(=O)N1CCCCCC1` (configuration not stated)?
GLP1R ag: 3.1%; GLP-1R inv ag: 12.6µM*; PTHR1 agonist: -29.5%; GLP1R cytotox: 3.1%

Results for CCc1ccc2occ(CC(=O)Nc3sc4c(c3C(=O)OC)CCC4)c2c1 ?
GLP-1R inv ag: inconclusive; PTHR1 agonist: 1.8%; GLP1R cytotox: -0.6%

How did COc1cc(-c2nc3ccc(C)cn3c2NCc2ccccc2)ccc1-c1cccc(Cl)c1 do in these assays?
GLP1R ag: 5.4%; GLP-1R inv ag: 8.91µM*; PTHR1 agonist: inactive; GLP1R cytotox: -3.2%

What do the screens show for `Cc1cccc(C)c1NC(=O)CCCSc1nnc(-c2ccc(Cl)cc2)n1-c1ccccc1`?
GLP1R ag: -0.9%; GLP-1R inv ag: 5.62µM*; PTHR1 agonist: -38.1%; GLP1R cytotox: -26.0%

How did CCCCOc1ccc(Br)cc1/C(C)=N/NC1=NCCN1 do in these assays?
GLP1R ag: 2.8%; GLP-1R inv ag: 2.82µM*; PTHR1 agonist: -16.2%[57.5 µM]; GLP1R cytotox: 4.47µM*

What do the screens show for `Cc1ccc(C(=O)N2CCN(c3ccc(NC(=S)NC(=O)c4cccs4)cc3)CC2)cc1`?
GLP1R ag: 6.8%; GLP-1R inv ag: 8.91µM*; PTHR1 agonist: -22.4%; GLP1R cytotox: -8.4%

Results for Cc1ccc2nc(SCC(=O)Nc3cc(C(F)(F)F)ccc3N3CCOCC3)[nH]c2c1 ?
GLP1R ag: 16.9%; GLP-1R inv ag: 1.26µM*; PTHR1 agonist: -44.5%[57.5 µM]; GLP1R cytotox: inconclusive

What do the screens show for `Cn1cc(S(=O)(=O)c2ccccc2)c(=O)c2cc(F)c(N3CCN(c4ccc(F)cc4)CC3)cc21`?
GLP-1R inv ag: 7.1%; PTHR1 agonist: 60.9µM*; GLP1R cytotox: -0.3%

What do the screens show for `O=C(NCCC1=CCCCC1)c1cc(COc2ccc(F)cc2Cl)on1`?
GLP1R ag: 3.3%; GLP-1R inv ag: 5.01µM*; PTHR1 agonist: -1.2%; GLP1R cytotox: -11.2%

Results for Cc1ccc2c(CN(Cc3ccccc3)Cc3ccccc3)cc(=O)oc2c1 ?
GLP1R ag: -0.1%; GLP-1R inv ag: inconclusive; PTHR1 agonist: inactive; GLP1R cytotox: 3.4%

What do the screens show for `COc1cc(C(=O)OCC(=O)NC(=O)NCc2ccccc2)ccc1OC(F)F`?
GLP1R ag: 0.7%; GLP-1R inv ag: 13.4%; PTHR1 agonist: -7.2%; GLP1R cytotox: -0.3%

Results for COC(=O)c1ccc(/C=C2\SC(=S)N(CCCC(=O)NCCCN3CCOCC3)C2=O)cc1 ?
GLP1R ag: -5.3%; GLP-1R inv ag: -15.7%; PTHR1 agonist: -24.8%; GLP1R cytotox: 8.91µM*

What do the screens show for `CCOc1ccc(CC2S/C(=N/N=C/c3ccco3)NC2=O)cc1` (configuration not stated)?
GLP1R ag: -1.4%; GLP-1R inv ag: -11.7%; PTHR1 agonist: -5.0%; GLP1R cytotox: -3.7%

Results for COC(=O)C1=C(C)NC(C)=C(C(=O)OCCCN2CCC(c3ccccc3)(c3ccccc3)CC2)C1c1cccc([N+](=O)[O-])c1 (configuration not stated) ?
GLP1R ag: -5.2%

Results for C[C@]12CC[C@@H]3c4ccc(OC(=O)c5ccccc5)cc4CC[C@H]3[C@@H]1CC[C@@H]2O ?
GLP1R ag: inconclusive; GLP-1R inv ag: 3.1%; PTHR1 agonist: inactive; GLP1R cytotox: 6.1%

What do the screens show for `Cc1ccc(CC(=O)N2CCN(c3cccc(C(F)(F)F)c3)CC2)cc1`?
GLP1R ag: 0.1%; GLP-1R inv ag: 8.91µM*; PTHR1 agonist: -35.5%[57.5 µM]; GLP1R cytotox: -14.4%

How did COc1cc(NC2c3ccccc3C(=O)N2Cc2ccccc2Cl)cc(OC)c1 (configuration not stated) do in these assays?
GLP1R ag: 0.1%; GLP-1R inv ag: 10µM*; PTHR1 agonist: 3.7%; GLP1R cytotox: -19.4%

Results for O=C(NCc1ccccc1)c1onc(CSc2ccccc2)c1C(=O)NCc1ccccc1 ?
GLP1R ag: 9.9%; GLP-1R inv ag: inconclusive; PTHR1 agonist: inactive; GLP1R cytotox: -0.1%

How did COc1ccccc1-c1nn(CCC(=O)Nc2cccc(C(C)=O)c2)c2nc(C)cc(C)c12 do in these assays?
GLP1R ag: -1.1%; GLP-1R inv ag: -26.6%; PTHR1 agonist: -10.4%; GLP1R cytotox: 2.4%

What do the screens show for `CCC1C/C(=C\c2cccnc2)C(=O)/C(=C/c2cccnc2)C1` (configuration not stated)?
GLP1R ag: -42.0%; GLP-1R inv ag: 3.55µM*; PTHR1 agonist: -42.5%; GLP1R cytotox: inconclusive

How did N/C(=N\OC(=O)Cc1cccc2ccccc12)c1ccccn1 do in these assays?
GLP1R ag: 23.8%; GLP-1R inv ag: inconclusive; PTHR1 agonist: -37.0%; GLP1R cytotox: inconclusive

What do the screens show for `COc1ccc(C(=O)/C(=C/c2cccs2)c2nc3ccccc3o2)cc1`?
GLP1R ag: -0.8%; GLP-1R inv ag: 11.2µM*; PTHR1 agonist: -19.3%; GLP1R cytotox: 5.4%
